Experimental data reported in PubChem BioAssay (NCI).
The panel holds about 83,000 compounds, 20% with a hit somewhere; the sample as a whole holds those more often.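 A percent growth of 40 corresponds to 60% growth inhibition; 0 means no net growth; -100 means all cells died. Active threshold: below 10.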 The source made the active and inactive calls.

Key:
Assay in all cases: NCI-60 one-dose screen, 48 h (100 = growth as untreated, 0 = no growth, -100 = all killed)
Conditions in all cases: 10 µM unless noted
SK-MEL-2 melanoma = tested on: SK-MEL-2 melanoma
EKVX NSCLC = tested on: EKVX NSCLC
SN12C renal = tested on: SN12C renal
TK-10 renal = tested on: TK-10 renal
ACHN renal = tested on: ACHN renal
CAKI-1 renal = tested on: CAKI-1 renal
A498 renal = tested on: A498 renal
CCRF-CEM leukemia = tested on: CCRF-CEM leukemia
MOLT-4 leukemia = tested on: MOLT-4 leukemia
SR leukemia = tested on: SR leukemia
RPMI-8226 leukemia = tested on: RPMI-8226 leukemia
OVCAR-8 ovarian = tested on: OVCAR-8 ovarian
OVCAR-5 ovarian = tested on: OVCAR-5 ovarian
OVCAR-4 ovarian = tested on: OVCAR-4 ovarian
SK-OV-3 ovarian = tested on: SK-OV-3 ovarian
OVCAR-3 ovarian = tested on: OVCAR-3 ovarian
HS 578T breast = tested on: HS 578T breast
NCI/ADR-RES ovarian = tested on: NCI/ADR-RES ovarian
IGROV1 ovarian = tested on: IGROV1 ovarian
UO-31 renal = tested on: UO-31 renal

Measured: growth

Nc1nc(NC2CC2)c2ncn(C3C=CC(CO)C3)c2n1 (stereo not drawn)
inactive: SK-MEL-2 melanoma 89.4% | EKVX NSCLC 115% | SN12C renal 98.2% | TK-10 renal 96.4% | ACHN renal 103% | CAKI-1 renal 90.4% | A498 renal 104% | CCRF-CEM leukemia 97.3% | MOLT-4 leukemia 76.9% | SR leukemia 80.8% | RPMI-8226 leukemia 111% | OVCAR-8 ovarian 93.9% | OVCAR-5 ovarian 103% | OVCAR-4 ovarian 106% | SK-OV-3 ovarian 117% | OVCAR-3 ovarian 110% | HS 578T breast 104% | NCI/ADR-RES ovarian 104%

CCC(=O)Nc1cc2c(cc1Cl)-c1ccccc1C2
inactive: SK-MEL-2 melanoma 97.5% | EKVX NSCLC 57.1% | SN12C renal 68.7% | TK-10 renal 110% | ACHN renal 87.1% | CAKI-1 renal 83.6% | A498 renal 83.6% | CCRF-CEM leukemia 72.3% | MOLT-4 leukemia 82.1% | SR leukemia 101% | OVCAR-8 ovarian 98% | OVCAR-5 ovarian 85.5% | OVCAR-4 ovarian 101% | SK-OV-3 ovarian 107% | IGROV1 ovarian 86.4% | OVCAR-3 ovarian 106% | HS 578T breast 111% | NCI/ADR-RES ovarian 90.1%

COc1ccc2c(c1)sc1nc(-c3ccc(N(C)C)cc3)cn12
inactive: SK-MEL-2 melanoma 88.6% | EKVX NSCLC 101% | SN12C renal 123% | TK-10 renal 132% | ACHN renal 135% | CAKI-1 renal 86.2% | A498 renal 111% | CCRF-CEM leukemia 71.2% | MOLT-4 leukemia 76.7% | RPMI-8226 leukemia 33% | OVCAR-5 ovarian 98.8% | OVCAR-4 ovarian 97.8% | SK-OV-3 ovarian 82.6% | IGROV1 ovarian 15.8% | OVCAR-3 ovarian 88.5% | HS 578T breast 122% | NCI/ADR-RES ovarian 76.8%

CC(C)Cn1cnc2c(NCn3nc(-c4cc(Cl)cc(Cl)c4Cl)n(/N=C/c4ccc(Cl)cc4)c3=S)nc3ccccc3c21
active: IGROV1 ovarian 4.11%
inactive: SK-MEL-2 melanoma 81.8% | EKVX NSCLC 70.6% | SN12C renal 85% | TK-10 renal 90.4% | ACHN renal 81.6% | CAKI-1 renal 63.9% | A498 renal 96.8% | MOLT-4 leukemia 82.2% | RPMI-8226 leukemia 44.3% | OVCAR-8 ovarian 72.4% | OVCAR-5 ovarian 92.1% | OVCAR-4 ovarian 71.1% | SK-OV-3 ovarian 110% | OVCAR-3 ovarian 98% | HS 578T breast 94% | NCI/ADR-RES ovarian 56.3%

O=C(COc1cccc(/C=C2\Oc3ccc4ccccc4c3C2=O)c1)c1ccc([N+](=O)[O-])cc1
inactive: SK-MEL-2 melanoma 44.3% | EKVX NSCLC 85.4% | SN12C renal 98.2% | TK-10 renal 99.9% | ACHN renal 98.4% | CAKI-1 renal 69.3% | A498 renal 108% | CCRF-CEM leukemia 35.7% | MOLT-4 leukemia 32% | RPMI-8226 leukemia 79.9% | OVCAR-8 ovarian 97.6% | OVCAR-5 ovarian 100% | OVCAR-4 ovarian 81.8% | SK-OV-3 ovarian 88.9% | OVCAR-3 ovarian 103% | HS 578T breast 93.1% | NCI/ADR-RES ovarian 102%
active: SR leukemia 3.73%

COc1ccc2ncccc2c1Cc1c(OC)ccc2ncccc12
inactive: SK-MEL-2 melanoma 75.6% | EKVX NSCLC 85.4% | SN12C renal 89.4% | TK-10 renal 89.2% | ACHN renal 86.1% | CAKI-1 renal 57.6% | A498 renal 60.4% | CCRF-CEM leukemia 70.7% | MOLT-4 leukemia 57.9% | SR leukemia 25.7% | OVCAR-8 ovarian 87.3% | OVCAR-5 ovarian 91.4% | OVCAR-4 ovarian 83.3% | SK-OV-3 ovarian 83.6% | IGROV1 ovarian 64.1% | OVCAR-3 ovarian 72.9% | HS 578T breast 72.6% | NCI/ADR-RES ovarian 40.8%

COc1cc(/C=C/C(=O)c2c(C)n([O-])c3ccccc3[n+]2=O)cc(OC)c1OC
inactive: SK-MEL-2 melanoma 36.8% | EKVX NSCLC 35.5% | SN12C renal 54.6% | TK-10 renal 87.9% | ACHN renal 76.6% | CAKI-1 renal 26.3% | A498 renal 69.7% | OVCAR-8 ovarian 30.6% | OVCAR-5 ovarian 80.6% | OVCAR-4 ovarian 46.9% | SK-OV-3 ovarian 58.3% | OVCAR-3 ovarian 59.2% | HS 578T breast 43.2% | NCI/ADR-RES ovarian 43.4%
active: CCRF-CEM leukemia -51.2% | MOLT-4 leukemia -64.5% | RPMI-8226 leukemia 9.32% | IGROV1 ovarian -15.8%

N#Cc1c(NC(=O)c2ccco2)[n+]([O-])c2cc(Cl)c(Cl)cc2[n+]1[O-]
active: MOLT-4 leukemia 1.53% | IGROV1 ovarian -12.2%
inactive: SK-MEL-2 melanoma 89.9% | EKVX NSCLC 82.4% | SN12C renal 94.1% | TK-10 renal 163% | ACHN renal 110% | CAKI-1 renal 134% | A498 renal 109% | RPMI-8226 leukemia 92.2% | OVCAR-8 ovarian 100% | OVCAR-5 ovarian 87.4% | OVCAR-4 ovarian 100% | SK-OV-3 ovarian 118% | OVCAR-3 ovarian 109% | NCI/ADR-RES ovarian 88.7%

O=C1C(=O)c2c(nc3ccc(Cl)cn23)-c2ccccc21
active: SK-MEL-2 melanoma -90.2% | EKVX NSCLC -95.6% | SN12C renal -100% | TK-10 renal -86.3% | ACHN renal -100% | CAKI-1 renal -95.4% | A498 renal -100% | CCRF-CEM leukemia -49.6% | MOLT-4 leukemia -94.5% | SR leukemia -86.5% | RPMI-8226 leukemia -53.7% | OVCAR-8 ovarian -100% | OVCAR-5 ovarian -100% | OVCAR-4 ovarian -100% | SK-OV-3 ovarian -100% | OVCAR-3 ovarian -96% | HS 578T breast -33.8% | NCI/ADR-RES ovarian -41.1%

CC(=O)Nc1cc(C(c2ccccc2)c2ccccc2)cc(C(c2ccccc2)c2ccccc2)c1C
active: MOLT-4 leukemia 8.92%
inactive: SK-MEL-2 melanoma 27% | EKVX NSCLC 61.4% | SN12C renal 69.7% | TK-10 renal 84.3% | ACHN renal 51.1% | CAKI-1 renal 49.2% | CCRF-CEM leukemia 34.1% | SR leukemia 14.3% | RPMI-8226 leukemia 11.2% | OVCAR-5 ovarian 75.4% | OVCAR-4 ovarian 43.8% | SK-OV-3 ovarian 77% | IGROV1 ovarian 58% | OVCAR-3 ovarian 49.8% | NCI/ADR-RES ovarian 51.8%

O=C1C=CC(=O)N1c1ccccc1N1C(=O)C=CC1=O
inactive: SK-MEL-2 melanoma 98.6% | EKVX NSCLC 115% | SN12C renal 97.5% | TK-10 renal 97.3% | CAKI-1 renal 85.2% | A498 renal 101% | MOLT-4 leukemia 99.2% | SR leukemia 92% | RPMI-8226 leukemia 124% | OVCAR-8 ovarian 107% | OVCAR-5 ovarian 93.4% | OVCAR-4 ovarian 116% | SK-OV-3 ovarian 103% | IGROV1 ovarian 95.3% | OVCAR-3 ovarian 103% | HS 578T breast 104% | NCI/ADR-RES ovarian 119%
active: CCRF-CEM leukemia 1.88%

COc1ccc2c(c1)C(=Nc1cc(OC)c(OC)c(OC)c1)C(=O)N2
inactive: SK-MEL-2 melanoma 76.8% | EKVX NSCLC 97% | SN12C renal 97.3% | TK-10 renal 136% | ACHN renal 88.5% | CAKI-1 renal 122% | CCRF-CEM leukemia 81.1% | MOLT-4 leukemia 104% | SR leukemia 75.4% | RPMI-8226 leukemia 65.9% | OVCAR-5 ovarian 99.5% | OVCAR-4 ovarian 111% | SK-OV-3 ovarian 97.4% | IGROV1 ovarian 94.1% | OVCAR-3 ovarian 72.4% | NCI/ADR-RES ovarian 103%

COc1ccc(-n2cnc3cc(C(=O)N4CCCCC4)ccc32)cc1
inactive: SK-MEL-2 melanoma 111% | SN12C renal 95% | UO-31 renal 97.4% | TK-10 renal 110% | ACHN renal 97.9% | CAKI-1 renal 98.5% | A498 renal 96.3% | CCRF-CEM leukemia 98% | MOLT-4 leukemia 98% | SR leukemia 94.9% | RPMI-8226 leukemia 101% | OVCAR-8 ovarian 100% | OVCAR-5 ovarian 93.1% | OVCAR-4 ovarian 100% | SK-OV-3 ovarian 99.5% | IGROV1 ovarian 112% | OVCAR-3 ovarian 108% | HS 578T breast 100% | NCI/ADR-RES ovarian 107%

CCN(CC)c1ccc(/C=C/C(=O)c2cccc(NS(C)(=O)=O)c2)cc1
inactive: SK-MEL-2 melanoma 83.1% | EKVX NSCLC 57.6% | SN12C renal 40.3% | TK-10 renal 25.6% | ACHN renal 37.7% | A498 renal 22.8% | CCRF-CEM leukemia 13.3% | OVCAR-5 ovarian 64.4% | OVCAR-4 ovarian 42.2% | SK-OV-3 ovarian 51.1% | OVCAR-3 ovarian 48.5% | HS 578T breast 28.5% | NCI/ADR-RES ovarian 26.4%
active: MOLT-4 leukemia 8.78% | SR leukemia -4.7% | IGROV1 ovarian 9.33%

C/C(=C\CCc1ccsc1)CC/C=C(\C)CCCN1CCSCC1
inactive: SK-MEL-2 melanoma 89.3% | SN12C renal 78.9% | UO-31 renal 59.9% | TK-10 renal 108% | ACHN renal 94.7% | CAKI-1 renal 87.5% | A498 renal 23.5% | CCRF-CEM leukemia 73.7% | MOLT-4 leukemia 81.2% | SR leukemia 53.6% | RPMI-8226 leukemia 58% | OVCAR-8 ovarian 99.9% | OVCAR-5 ovarian 94.8% | OVCAR-4 ovarian 84.3% | SK-OV-3 ovarian 93.1% | IGROV1 ovarian 94.1% | OVCAR-3 ovarian 82.3% | HS 578T breast 93.2% | NCI/ADR-RES ovarian 84.9%

COc1ccc(-c2nnc3c4[nH]cnc4ncn23)c(OC)c1
active: MOLT-4 leukemia 8.73% | RPMI-8226 leukemia 9.32%
inactive: SK-MEL-2 melanoma 29.9% | SN12C renal 55.3% | UO-31 renal 23.3% | TK-10 renal 10.8% | ACHN renal 28.2% | CAKI-1 renal 20.9% | A498 renal 80.4% | CCRF-CEM leukemia 12.6% | SR leukemia 15.5% | OVCAR-8 ovarian 18.4% | OVCAR-5 ovarian 17% | OVCAR-4 ovarian 36.8% | SK-OV-3 ovarian 11.4% | IGROV1 ovarian 45.8% | OVCAR-3 ovarian 13.4% | NCI/ADR-RES ovarian 17.6%

O=C1/C(=C/c2ccccc2O)C(=S)SN1Cc1ccco1
inactive: SK-MEL-2 melanoma 81.4% | SN12C renal 93.8% | UO-31 renal 84.4% | TK-10 renal 98.8% | ACHN renal 106% | CAKI-1 renal 119% | A498 renal 95.2% | CCRF-CEM leukemia 70.7% | MOLT-4 leukemia 99% | RPMI-8226 leukemia 66.8% | OVCAR-5 ovarian 102% | OVCAR-4 ovarian 105% | SK-OV-3 ovarian 98.8% | IGROV1 ovarian 93.4% | OVCAR-3 ovarian 111% | HS 578T breast 104% | NCI/ADR-RES ovarian 110%
active: SR leukemia -9.87%
